Only some compounds are listed: those with a hit (about 7.4% of all), similar ones and a draw of the others.
FLuc counter: qHTS profiling assay for firefly luciferase inhibitor/activator using purifed enzyme and Km concentrations of substrates (counterscreen for miR-21 project); Luciferin 4-monooxygenase (Photinus pyralis), P08659; purified FLuc, Km substrates, luminescence inhibition; Potency, µM (titrated, usually from 57.5 µM), usual class: inhibitors; hit rate 6.9% among 360,000; also: nearly all actives have a fitted effect of over 55% in size
Target sequence (P08659 whole entry, looked up): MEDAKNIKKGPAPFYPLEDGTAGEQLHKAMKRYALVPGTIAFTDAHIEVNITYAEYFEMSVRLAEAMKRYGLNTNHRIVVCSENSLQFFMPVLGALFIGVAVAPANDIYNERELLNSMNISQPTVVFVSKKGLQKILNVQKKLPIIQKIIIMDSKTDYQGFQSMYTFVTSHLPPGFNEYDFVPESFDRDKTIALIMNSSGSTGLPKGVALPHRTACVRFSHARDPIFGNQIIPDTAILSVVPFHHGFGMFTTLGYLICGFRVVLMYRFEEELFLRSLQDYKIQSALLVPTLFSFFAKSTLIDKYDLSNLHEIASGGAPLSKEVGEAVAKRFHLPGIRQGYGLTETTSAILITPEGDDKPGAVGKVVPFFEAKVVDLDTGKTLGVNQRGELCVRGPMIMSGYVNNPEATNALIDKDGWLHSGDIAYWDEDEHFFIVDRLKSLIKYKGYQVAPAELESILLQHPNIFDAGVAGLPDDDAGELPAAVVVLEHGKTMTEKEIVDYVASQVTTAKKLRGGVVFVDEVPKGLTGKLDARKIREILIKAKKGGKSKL
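Purified P. pyralis luciferase, 10 nM final, with Km-level 10 uM D-luciferin and 10 uM ATP in 50 mM Tris acetate pH 7.5, 10 mM Mg acetate, 0.01% Tween-20, 0.05% BSA; 6-point qHTS titration about 60 µM downward; luminescence read.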
SMN2 splice enh: qHTS Assay for Enhancers of SMN2 Splice Variant Expression | HEK293 SMN2-luciferase splicing reporter, luminescence, 30-36 h | Potency, µM (top dose mostly 46.1 µM), hits mostly activators | hit rate 2.8% among 210,000; also: nearly all actives have a fitted effect of over 55% in size
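HEK293 cells carry an SMN2 […]–luciferase reporter in which exon 7 inclusion puts luciferase in frame. Cells were plated 10-12 h before compound addition, then incubated 30-36 h at 37C. ONE-Glo luminescence was read; sodium butyrate at 4.5 mM final served as control.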
ELG1 genotoxic: qHTS screen for small molecules that induce genotoxicity in human embryonic kidney (HEK293T) cells expressing luciferase-tagged ELG1; HEK293T ELG1-luciferase reporter, luminescence, 16 h; Potency, µM (highest dose often 46 µM), actives largely listed as activators; hit rate 1.3% among 330,000; also: nearly all actives have a fitted effect of over 60% in size
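ELG1-luciferase HEK293T cells, 2,000/well; compound pinned in; 16 hr, 37 °C, 5% CO2; ONE-Glo, 30 min RT; luminescence on CCD imager.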
Rab9 promoter act: qHTS Assay for Rab9 Promoter Activators. Huh7 Rab9 promoter-luciferase reporter, luminescence, 24 h. Potency, µM (series often up to 9.22 µM), actives largely listed as activators. hit rate 2.8% among 320,000. AID 485297, 2010; also: nearly all actives have a fitted effect of over 60% in size
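Huh7 cells stably carrying a Rab9 promoter-luciferase reporter, 1500 cells per well in OP-MEM I with 10% FBS, treated with compound 24 hours at 37C. Luciferase activity read by luminescence after 10 minutes with Amplite reagent.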
NPC1 promoter act: qHTS Assay for NPC1 Promoter Activators; Huh7 NPC1 promoter luciferase reporter, 24 h; Potency, µM (series often up to 9.22 µM), hits mostly activators; hit rate 2.4% among 320,000; AID 485313, 2010; also: nearly all actives have a fitted effect of over 60% in size
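Huh7 cells stably carrying NPC1 promoter–luciferase, plated in Opti-MEM with 10% FBS for 2 h, were exposed to compound in DMSO for 24 h at 37 °C; luciferase reagent was added for 10 min and luminescence read.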
A number is an active result; . = inactive; ? = inconclusive; / = no result shown; [ ] = dose if it differs, or a comment. Calls follow the shape of the dose curve; as a rule, active = well fitted curve in the direction sought with a large enough effect; inconclusive = small, poorly fitted or top-dose-only effect, or another doubt; inactive = no such curve, though single readings can be large; an effect the other way counts as inactive or inconclusive.

SMILES	FLuc counter	SMN2 splice enh	ELG1 genotoxic	Rab9 promoter act	NPC1 promoter act
Cc1ccc(NC(=O)c2cc3nc(C)cc(C)n3n2)cc1	4.78µM	11.2µM	1.46µM	0.891µM	0.631µM
Cc1[nH]c2ccccc2c1/C=C(\C#N)C(=O)NC(C)c1ccccc1 (stereo not drawn)	.	.	.	.	.
CCOC(=O)c1c(C)n(-c2ccc(C)cc2)c2ccc(OCC(O)CN3CCN(C)CC3)cc12 (stereo not drawn)	?	.	.	.	.
CCc1ccc(CNC(=O)C(=O)NCC2CCCO2)cc1 (stereo not drawn)	.	/	.	.	.
O=C1CCN(Cc2ccccc2)CCN1CCSc1ccccc1	13µM	/	?	4.5µM	?
CC(=O)NNc1ncnc2c1cnn2-c1ccc(C)c(Cl)c1	24µM	.	.	.	.
CCN(c1ccccc1)S(=O)(=O)c1cccc(C(=O)OCC(=O)Nc2ccc(NC(C)=O)cc2)c1	/	/	.	/	/
CC(=O)Nc1ccc(-c2nc3ccccc3c(=O)o2)cc1	2.7µM	/	.	.	.
CCN(CC)c1ccc(C(=O)OCC(=O)Nc2cc(C)on2)cc1	/	/	.	.	.
CC(C)(C)c1ccc(C(=O)Nc2ccc(Cl)cc2)cc1	?	3.55µM	?	1.41µM	2.82µM
O=C(O)CCC(=O)c1ccc2c(c1)OCCCO2	.	.	.	.	.
Cc1cc(C(=O)Nc2ccc(Cl)cc2)c(C)n1-c1ccccc1	0.0478µM	/	?	.	.
CC(/C=C/c1ccc(OCc2ccccc2)cc1)=N\O	2.4µM	11µM	15µM	2.8µM	2.8µM
Cc1cccc(NS(=O)(=O)c2ccc3c(c2)OCCO3)c1	.	14µM	.	.	.
Cc1ccc(-c2nc3ccc(Cl)cn3c2Nc2ccc3c(c2)OCCO3)s1	?	5µM	/	/	/
O=C(NCc1ccco1)c1cc(-c2ccc3c(c2)OCO3)on1	?	?	?	4µM	2.5µM
O=C(NCc1ccc2c(c1)OCO2)c1nc(Cn2cc([N+](=O)[O-])cn2)no1	.	/	.	.	.
CN(/N=C/c1cccc(Br)c1)C1=NS(=O)(=O)c2ccccc21	.	/	.	.	.
Cc1cc(C(=O)c2ccccc2)nc2ccccc12	.	.	.	.	.
O=C(COc1ccccc1)NC(=S)Nc1cccc2cc(O)ccc12	.	/	.	.[1.84 µM]	.
CCOc1ccc(NC(=O)c2cccc3c2C(=O)N(Cc2cccnc2)C3)cc1	8.5µM	.	?	.	.
COc1cccc(CNc2nc3ccccc3n2C)c1O	9.5µM	/	9.2µM	1.8µM	1µM
Cc1[nH]c2ccccc2c1/C=N/Nc1nc2ccccc2[nH]1	4.3µM	/	?	.	?
Cc1c(C(=O)N2CCc3ccccc3C2)sc2nc(-c3ccccc3)cn12	?	.	.	.	.
COc1ccc(OCCOC(=O)c2cccs2)cc1	16.9µM	.	23.1µM	.[1.84 µM]	.
SMILES	FLuc counter	SMN2 splice enh	ELG1 genotoxic	Rab9 promoter act	NPC1 promoter act
COC(=O)/C(=C/c1c[nH]c2ccccc12)[N+](=O)[O-]	19µM	/	.	.	.
COc1c(O)cc2c(c1O)C1OC(CO)C(O)C(O)C1OC2=O (stereo not drawn)	.	/	.	.	.
COC(=O)[C@]1(C)N[C@H](CN(C)C(=O)COc2ccccc2)[C@@H]2C(=O)N(C)C(=O)[C@@H]21	/	/	.	/	/
Cc1cccc(N2NC(=O)/C(=C/c3ccc(-c4ccc(Cl)c(C(=O)O)c4)o3)C2=O)c1	24µM	.	.	.	.
CCOc1cc(N2CCOCC2)c(OCC)cc1NC(=O)c1cc(S(=O)(=O)N2CCOCC2)ccc1F	/	/	.	/	/
CCOC(=O)c1c(NC(=O)CSc2nc3ccc(OC)cc3[nH]2)sc2c1CC(C)(C)NC2(C)C	.	/	.	.	.
COc1ccc(OC)c(S(=O)(=O)N2Cc3ccccc3CC2C(=O)Nc2nccs2)c1 (stereo not drawn)	.[2.3 µM]	35µM	.	?	.
NS(=O)(=O)c1ccc(NC(=O)COC(=O)C2CC2)cc1	/	/	.	/	/
Cn1cccc1C(=O)OCC(=O)c1cc2ccccc2o1	12µM	.	.	.	.
O=C(/C=C/Nc1ccc([N+](=O)[O-])cc1Br)c1cccc2ccccc12	2.4µM	5.6µM	?	1.1µM	3.2µM
